This is part of a sample that, as a whole, favours compounds with a hit. Of some 83,000 tested, about 20% had one in any assay.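 Single-concentration screen, 48 h exposure, 96-well plates. Endpoint: percent growth. Below 10 = active.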 A number with no mark means an inactive call. The source made the active and inactive calls.

For the first experiment, the system named is UACC-257 melanoma. The experiment in a line: NCI-60 one-dose screen, 48 h (100 = growth as untreated, 0 = no growth, -100 = all killed). The following applies: 10 µM unless noted.
As for `COc1ccc(/C=C/c2nc3ccccc3nc2/C=C/c2ccc(OC)cc2)cc1`, the growth was 106%.

As for `C=CC(=O)Nc1cccc(-c2nc(SC)nc(NCCN3CCOCC3)c2C#N)c1`, the growth is 94.1%.

For the compound `COc1cc2nc(N3CCCC3)nc(NCc3ccccc3)c2cc1OC`, the growth was -46.6% (active).

With `COc1cc(CNc2oc(-c3ccccc3)c(-c3ccccc3)c2C#N)cc(CN2CCN(C)CC2)c1O`, the growth is -4.26% (active).

Turning to `O=C(/C=C/c1cc(CN2CCOCC2)c(O)c2ncccc12)c1cc(CN2CCOCC2)c(O)c2ncccc12`, the growth was -6.41% (active).

Regarding `CSc1nc(NCCO)c(C#N)c(-c2cccc([N+](=O)[O-])c2)n1`, the growth was 115%.

Consider `CCN(CC)c1ccc(-c2cc(-c3cc(OC)c(OC)c(OC)c3)nc(N3CCOCC3)c2C#N)cc1`, for which the growth is -23.5% (active).

In the case of `COc1ccc2[nH]cc(-c3noc(C(=O)c4cn(C)c5ccc(F)cc45)n3)c2c1`, the growth was 97.5%.

In the case of `CCCc1cc(=O)n2c(C(=O)Nc3cccc(C(=O)OCC)c3)c(C(=O)Nc3ccc(F)cc3)sc2n1`, the growth was 64.5% [30 µM].

As to `O=S(=O)(Nc1ccc(I)cc1F)c1ccc(-c2cnc(C3CC3)o2)cc1`, the growth is 63.1%.

Turning to `COC(=O)c1cccc(NC(=O)c2ccc(-c3cccc(N)c3)o2)c1`, the growth is 112%.

Take `O=C(/C=C/c1ccccc1)c1ccc(O)c(CN2CCN(c3cc4c(cc3F)c(=O)c(C(=O)O)cn4C3CC3)CC2)c1`: the growth is 31.7%.

`Cc1[nH]c(-c2cc(N)ccc2Cl)c2c1C(=O)CCCC2`: the growth was 18.6%.

As for `Nc1nc2ncc(CCNc3ccc(C(=O)O)cc3)nc2c(=O)[nH]1`, the growth was 104%.

For `O=C1c2cc3c(cc2-c2c1c1ccc(F)cc1c(=O)n2CCCNCCO)OCO3`, the growth is -28% (active).

Consider `N#C/C(=C\c1ccc(-c2cc(C(F)(F)F)ccc2Cl)o1)c1nc(-c2ccco2)cs1`, for which the growth is 112%.

As for `O=c1cc(CSc2nnc(-c3ccc(F)cc3)o2)c2ccc3ccccc3c2o1`, the growth is 103%.

`C=C(C)[C@@H]1CC[C@]2(C(=O)OC)CC[C@]3(C)[C@H](CC[C@@H]4[C@@]5(C)C/C(=C/c6cccc(I)c6)C(=O)C(C)(C)[C@@H]5CC[C@]43C)[C@@H]12`: the growth is 107%.

Consider `O=C1OCC2=C1C(c1ccncc1)c1cc3c(cc1N2CCO)OCO3` (centres undefined), for which the growth is 99.5%.

As to `COC(=O)c1ccc(NC(=O)c2ccc(-c3cccc([N+](=O)[O-])c3)o2)cc1`, the growth was 102%.

Turning to `O=c1cc(/C(=C2/C=CC=N2)c2ccc[nH]2)c2cc(Cl)ccc2o1`, the growth is 38.3%.

With `COc1ccc2nc(NC(=O)CSc3nnc4n3S(=O)(=O)c3ccccc3N4c3ccccc3)sc2c1`, the growth is 103%.

Take `Cc1cc(C)nc(SC2=C(Nc3ccc(C)c(Cl)c3)C(=O)N(Cc3ccccc3)C2=O)n1`: the growth is 67.4% [30 µM].

On to `CC(C)C1=C[C@@]23CC[C@@H]4[C@](C)(CCC[C@@]4(C)C(=O)N4CCCNCC4)[C@H]2C[C@@H]1[C@H]1C(=O)CCC(=O)[C@H]13`, for which the growth is 106%.

Turning to `O=C1C=C(OCC=C(Cl)Cl)C(=O)c2ccccc21`, the growth was 76.4%.

As for `COc1cccc(/C=C2\SC(=Nc3ccc(NC(C)=O)cc3)NC2=O)c1OC`, the growth is 100%.

In the case of `C=CCSSc1ncnc2c1ncn2C1OC(CO)C(O)C1O` (centres undefined), the growth was 39.8%.

For the compound `Cc1ncc(C(=O)Nc2ccc(CN3CCN(C)CC3)c(C(F)(F)F)c2)cc1C#Cc1cnc2cccnn12`, the growth is -2.41% (active).

For `NNCCc1ccc(NC(=O)CCCc2ccc(/C=C/C(=O)NO)cc2)cc1`, the growth is 51.7%.

As to `COc1cc2c(cc1-c1c(C)noc1C)ncc1nc(C3CCOCC3)n([C@H](C)COC(F)F)c12`, the growth was 31.8%.

For `C=CC(=O)Nc1cccc(-c2nc(SC)nc(NCCc3ccc(OC)c(OC)c3)c2C#N)c1`, the growth was 29.7%.

The next experiment concerns M14 melanoma. The experiment is described as above. The following applies: 10 µM unless noted.
Consider `N#CCCN=Nc1c(O)[nH]c2ccc([N+](=O)[O-])cc12`, for which the growth was 101%.

`COc1cc(-c2ccc3c(c2)NC(=O)/C3=C\c2ccc[nH]2)ccc1O`: the growth is 34.1%.

As to `C=C(C)[C@@H]1CC[C@]2(C(N)=O)CC[C@]3(C)[C@H](CC[C@@H]4[C@@]5(C)C/C(=C/c6ccco6)C(=O)C(C)(C)[C@@H]5CC[C@]43C)[C@@H]12`, the growth is 85.1%.

As for `O=C1Nc2c(ccc(Cl)c2Cl)/C1=C\c1cc(C(F)(F)F)cc(C(F)(F)F)c1`, the growth was -18.2% (active).

On to `COc1cc2c(cc1-c1c(C)noc1C)ncc1nc(C3CCOCC3)n([C@@H](C)COC(F)F)c12`, for which the growth was 41%.

Turning to `O=C1Nc2c(ccc(Cl)c2Cl)/C1=C\c1ccc(C(F)(F)F)cc1`, the growth is 98%.

With `C[n+]1ccccc1/C=C/c1ccc2cccc(O)c2n1`, the growth was 103%.

With `COc1ccc(/C=C/c2nc3ccccc3nc2/C=C/c2ccc(OC)cc2)cc1`, the growth was 93%.

Turning to `C=CC(=O)Nc1cccc(-c2nc(SC)nc(NCCN3CCOCC3)c2C#N)c1`, the growth is 89.9%.

Take `COc1cc2nc(N3CCCC3)nc(NCc3ccccc3)c2cc1OC`: the growth is -71.2% (active).

In the case of `COc1cc(CNc2oc(-c3ccccc3)c(-c3ccccc3)c2C#N)cc(CN2CCN(C)CC2)c1O`, the growth is -62.2% (active).

In the case of `O=C(/C=C/c1cc(CN2CCOCC2)c(O)c2ncccc12)c1cc(CN2CCOCC2)c(O)c2ncccc12`, the growth was 31.3%.

Take `CSc1nc(NCCO)c(C#N)c(-c2cccc([N+](=O)[O-])c2)n1`: the growth was 104%.

In the case of `CCN(CC)c1ccc(-c2cc(-c3cc(OC)c(OC)c(OC)c3)nc(N3CCOCC3)c2C#N)cc1`, the growth is -53.9% (active).

`COc1ccc2[nH]cc(-c3noc(C(=O)c4cn(C)c5ccc(F)cc45)n3)c2c1`: the growth is 98.6%.

On to `CCCc1cc(=O)n2c(C(=O)Nc3cccc(C(=O)OCC)c3)c(C(=O)Nc3ccc(F)cc3)sc2n1`, for which the growth was 75.2% [30 µM].

Regarding `O=S(=O)(Nc1ccc(I)cc1F)c1ccc(-c2cnc(C3CC3)o2)cc1`, the growth was 37.4%.

Consider `COC(=O)c1cccc(NC(=O)c2ccc(-c3cccc(N)c3)o2)c1`, for which the growth was 112%.

`O=C(/C=C/c1ccccc1)c1ccc(O)c(CN2CCN(c3cc4c(cc3F)c(=O)c(C(=O)O)cn4C3CC3)CC2)c1`: the growth was 27.9%.

For the compound `Cc1[nH]c(-c2cc(N)ccc2Cl)c2c1C(=O)CCCC2`, the growth is 39.3%.

Turning to `Nc1nc2ncc(CCNc3ccc(C(=O)O)cc3)nc2c(=O)[nH]1`, the growth is 107%.

As to `O=C1c2cc3c(cc2-c2c1c1ccc(F)cc1c(=O)n2CCCNCCO)OCO3`, the growth was -39.7% (active).

Regarding `N#C/C(=C\c1ccc(-c2cc(C(F)(F)F)ccc2Cl)o1)c1nc(-c2ccco2)cs1`, the growth is 99.4%.

As to `O=c1cc(CSc2nnc(-c3ccc(F)cc3)o2)c2ccc3ccccc3c2o1`, the growth is 103%.

Consider `C=C(C)[C@@H]1CC[C@]2(C(=O)OC)CC[C@]3(C)[C@H](CC[C@@H]4[C@@]5(C)C/C(=C/c6cccc(I)c6)C(=O)C(C)(C)[C@@H]5CC[C@]43C)[C@@H]12`, for which the growth is 103%.

`O=C1OCC2=C1C(c1ccncc1)c1cc3c(cc1N2CCO)OCO3` (centres undefined): the growth is 107%.

As to `COC(=O)c1ccc(NC(=O)c2ccc(-c3cccc([N+](=O)[O-])c3)o2)cc1`, the growth is 101%.

Turning to `O=c1cc(/C(=C2/C=CC=N2)c2ccc[nH]2)c2cc(Cl)ccc2o1`, the growth is 35.5%.

With `COc1ccc2nc(NC(=O)CSc3nnc4n3S(=O)(=O)c3ccccc3N4c3ccccc3)sc2c1`, the growth is 100%.

Regarding `Cc1cc(C)nc(SC2=C(Nc3ccc(C)c(Cl)c3)C(=O)N(Cc3ccccc3)C2=O)n1`, the growth was 64% [30 µM].

Consider `CC(C)C1=C[C@@]23CC[C@@H]4[C@](C)(CCC[C@@]4(C)C(=O)N4CCCNCC4)[C@H]2C[C@@H]1[C@H]1C(=O)CCC(=O)[C@H]13`, for which the growth is 93%.

Regarding `O=C1C=C(OCC=C(Cl)Cl)C(=O)c2ccccc21`, the growth is 83.3%.

As to `COc1cccc(/C=C2\SC(=Nc3ccc(NC(C)=O)cc3)NC2=O)c1OC`, the growth is 98.1%.

With `C=CCSSc1ncnc2c1ncn2C1OC(CO)C(O)C1O` (centres undefined), the growth is 15.4%.

Take `Cc1ncc(C(=O)Nc2ccc(CN3CCN(C)CC3)c(C(F)(F)F)c2)cc1C#Cc1cnc2cccnn12`: the growth is -79.9% (active).

Consider `NNCCc1ccc(NC(=O)CCCc2ccc(/C=C/C(=O)NO)cc2)cc1`, for which the growth is 61.1%.

With `COc1cc2c(cc1-c1c(C)noc1C)ncc1nc(C3CCOCC3)n([C@H](C)COC(F)F)c12`, the growth was 46.2%.

For `C=CC(=O)Nc1cccc(-c2nc(SC)nc(NCCc3ccc(OC)c(OC)c3)c2C#N)c1`, the growth was 26.9%.

These data come from PubChem BioAssay (NCI).
